Experimental data: PubChem BioAssay (NCI)
About 83,000 compounds went through this panel and 20% of them were active in at least one assay; those are over-represented in the sample as a whole.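 Percent growth is the endpoint: 0 to 100 indicates growth inhibition (40 means 60% inhibition), 0 means no net growth, and negative values indicate cell death.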 Values without a mark were called inactive. Activity calls are given as the source filed them. How the source made its calls: active means growth percent below 10; inactive means the rest.

Assays:
Assay in all cases: NCI-60 one-dose screen, 48 h (100 = growth as untreated, 0 = no growth, -100 = all killed)
Settings in all cases: 10 µM unless noted
SR leukemia = system: SR leukemia
RPMI-8226 leukemia = system: RPMI-8226 leukemia
OVCAR-8 ovarian = system: OVCAR-8 ovarian
OVCAR-4 ovarian = system: OVCAR-4 ovarian
SK-OV-3 ovarian = system: SK-OV-3 ovarian
IGROV1 ovarian = system: IGROV1 ovarian
OVCAR-3 ovarian = system: OVCAR-3 ovarian
HS 578T breast = system: HS 578T breast
OVCAR-5 ovarian = system: OVCAR-5 ovarian
NCI/ADR-RES ovarian = system: NCI/ADR-RES ovarian

Structure (SMILES) | growth (SR leukemia) | growth (RPMI-8226 leukemia) | growth (OVCAR-8 ovarian) [%] | growth (OVCAR-4 ovarian) | growth (SK-OV-3 ovarian) | growth (IGROV1 ovarian) | growth (OVCAR-3 ovarian) | growth (HS 578T breast) | growth (OVCAR-5 ovarian) [%] | growth (NCI/ADR-RES ovarian)
Cn1cc(-c2nnc(N)nc2-c2c[nH]c3ccc(F)cc23)c2cc(Br)ccc21 | 4.93% (active) | 5.9% (active) | 34.4 | 50.1% | 33.7% | 34.6% | 10.7% | 7.85% (active) |  | 
CCCN1C=C/C(=C\C(=O)n2ccc3ccccc32)c2ccccc21 | 55.9% | 69.3% | 95.6 | 49.9% | 70.2% | 59.1% | 87.3% | 101% |  | 
CC(=O)/C(N=Nc1ccc2oc(=O)ccc2c1)=C(\C)O | 9.76% (active) | 12.3% | 25.1 |  | 37.1% |  |  | 63.1% | 50.8 | 13.3%
O=C(CSc1nnc(-c2ccc(Cl)cc2)n1-c1ccccc1)Nc1ccc(Cl)cc1 | 18.6% | 31% | 31 | -55.8% (active) | 75% | 23.3% | 57.5% | 38.4% |  | 34.7%
N#Cc1c(-c2cccs2)cc(-c2cnccn2)nc1SCC(=O)N/N=C/c1ccncc1 | 93.6% | 103% | 103 | 111% | 109% | 104% | 117% | 109% |  | 108%
CCCCCCOC(=O)c1cc(-c2ccc(F)cc2)nc2ccccc12 | 107% | 110% | 98.1 | 101% | 87.4% |  | 104% | 94.1% |  | 
NC(=S)n1c(=O)n(-c2cccc(C(F)(F)F)c2)c(=O)c2cc(-c3ccc(F)cc3F)ccc21 | 5.69% (active) | -20.8% (active) | 10.9 | 29.9% | -2.63% (active) | 21.2% |  | -2.09% (active) |  | 4.95% (active)
O=C(O)c1ccc(-n2c(=O)n(-c3cccc(C(F)(F)F)c3)c(=O)c3cc(-c4ccc(F)cc4F)ccc32)cc1 | 8.91% (active) | -7.92% (active) | 13.9 | 31.2% | 2.5% (active) | 17.8% |  | -4.81% (active) |  | 3.12% (active)
COc1ccc(C(=O)c2c(N)c(C#N)cn2-c2ccc(Cl)cc2Cl)cc1 | 92.1% | 101% | 94.6 | 103% | 117% | 101% | 106% | 90.9% |  | 86.7%
CCCCc1nc2c(N)nc3ccccc3c2n1Cc1ccc(OC)cc1 | 46.2% | 34.1% | 67.4 | 58.1% | 74.8% | 56.8% |  | 79.8% |  | 
CCNC(=O)Oc1ccc(/C(=C(/C)c2ccc(Cl)cc2)c2ccc(OCCN3CCCCCC3)cc2)cc1 | -5.81% (active) | -14.9% (active) | 51.5 |  | 63.2% | 49.5% |  | -3.08% (active) | 53.5 | 38.1%
CN1CCN(Cc2ccc(/C=N/Nc3ccnc4cc(Cl)ccc34)cc2)CC1 | 2.66% (active) | 46.7% | 80.1 |  | 107% | 69.2% |  | 89.3% | 102 | 87%
Cc1cc(C)cc(NC2=C(Cl)C(=O)c3nc(C)ccc3C2=O)c1 | 41% | -15.1% (active) | 73.1 | -5.74% (active) | 107% | -62.1% (active) | -0.41% (active) | 11.1% |  | 65.6%
O=C(CSc1nnc(-c2ccc(Cl)cc2)n1-c1ccccc1)Nc1cccc(F)c1 | 37.2% | 40.5% | 35.7 | -46.4% (active) | 78.6% | 20.3% | 51.9% | 28% |  | 37%
NS(=O)(=O)c1ccc(Nc2nc(N/N=C/C=C/c3ccccc3)nc(Nc3ccccc3)n2)cc1 | 14.9% | 28.5% | 50 | 49.6% | 78.3% | 36.8% |  | 39.7% |  | 91.1%
Cc1csc(/N=C(N)/N=C(\N)c2cccs2)n1 | 99% | 101% | 101 |  | 92.3% | 101% |  | 107% | 115 | 108%
